Data taken from PubChem BioAssay (Tox21).
Records with an inconclusive call do not appear. Active and inactive are the calls of the source. Unless noted, calls come from the whole dose curve.

Key:
[1] = qHTS assay to identify small molecule antagonists of the vitamin D receptor (VDR) signaling pathway - cell viability counter screen (AID 743225; active = well fitted curve in the direction sought with a large enough effect in the repeat runs; an effect the other way counts as inactive or inconclusive; note: % is set by controls: 0 for no effect and ±100 for the full control effect; nearly all actives have a fitted effect of over 50% in size); conditions: VDR-bla HEK293T viability, CellTiter-Glo luminescence, 16 h; series mostly up to 61 µM
Summary of the method: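 Luminescent cell viability (CellTiter-Glo) in VDR-bla HEK 293T cells after 16 h compound exposure at 37C in the presence of 3 nM final 1-alpha,25-dihydroxy vitamin D3.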

[2] = qHTS assay to identify small molecule agonists of the NFkB signaling pathway (AID 1159509; active = well fitted curve in the direction sought with a large enough effect in the signal ratio in the repeat runs, not every such curve was filed as active; the % refers to the signal ratio; note: % is set by controls: 0 for no effect and ±100 for the full control effect); conditions: NFkB-bla ME-180 cells, beta-lactamase FRET ratio, 5 h; series mostly up to 61 µM
Summary of the method: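 After overnight attachment, reporter cells received test compounds, DMSO or positive controls and were incubated 5 hr at 37 C. FRET substrate was then added for 1.5 hr at room temperature before dual-emission fluorescence reading.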

[3] = qHTS assay to identify small molecule agonists of the NFkB signaling pathway - cell viability counter screen (AID 1159515); conditions: NFkB-bla ME-180 viability, CellTiter-Glo luminescence, 5 h; series mostly up to 61 µM; note: % is set by controls: 0 for no effect and ±100 for the full control effect; nearly all actives have a fitted effect of over 55% in size
Summary of the method: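 NFkB-bla ME-180 cells, 2,000/well, plated overnight at 37 C; compound added for 5 hr at 37 C. Viability read in the same wells as the bla reporter, by CellTiter-Glo luminescence after 30 min at room temperature.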

[4] = qHTS assay to identify small molecule agonists of the endoplasmic reticulum stress response signaling pathway (AID 1159516; active = well fitted activation curve with a large enough effect in the signal ratio in the repeat runs, not every such curve was filed as active; the % refers to the signal ratio; note: % is set by controls: 0 for no effect and ±100 for the full control effect); conditions: ESRE-bla HeLa, ER stress beta-lactamase reporter, 5 h; series mostly up to 61 µM
Summary of the method: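 CellSensor ESRE-bla HeLa cells, 1,500 per well, plated overnight, then exposed to compounds for 5 hr at 37 C. Beta-lactamase reporter read with LiveBLAzer B/G FRET substrate after 2 hr at room temperature, 405 nm excitation, 460 and 530 nm emission.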

[5] = qHTS assay to identify small molecule agonists of the endoplasmic reticulum stress response signaling pathway - cell viability counter screen (AID 1159517); conditions: ESRE-bla HeLa viability, CellTiter-Glo luminescence, 5 h; series mostly up to 61 µM;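 note: HeLa cells carrying an ER stress response element beta-lactamase reporter; % is set by controls: 0 for no effect and ±100 for the full control effect; nearly all actives have a fitted effect of over 50% in size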
Summary of the method: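 Counter-screen wells were identical to the reporter wells. Cells were plated at 1,500 per well and dosed for 5 hr, then read for luminescence 30 min after CellTiter-Glo addition.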

[6] = biological target: Nuclear receptor ROR-gamma (Homo sapiens) (UniProt P51449); assay: qHTS assay to identify small molecule antagonists of the retinoid-related orphan receptor gamma (ROR-gamma) signaling pathway (AID 1159521; active = well fitted curve in the direction sought with a large enough effect in the repeat runs; an effect the other way counts as inactive or inconclusive;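 note: CHO cells with doxycycline inducible ROR-gamma driving an RORE luciferase reporter; top concentration of the series differs between compounds; % is set by controls: 0 for no effect and ±100 for the full control effect; nearly all actives have a fitted effect of over 50% in size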); conditions: Tet-on RORgamma CHO cells, RORE-luciferase, 16 h; series mostly up to 92.4 µM
Summary of the method: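 CHO cells expressing RORγ under a TET-on promoter, luciferase under RORE control. Dox 1 uM final, 16 h; compounds added 2 h prior. Luminescence decrease measured.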

[7] = qHTS assay to identify small molecule agonists of the AP-1 signaling pathway - cell viability counter screen (AID 1159525); conditions: ME-180 AP-1-bla cells viability, ATP luminescence, 5 h; series mostly up to 76.8 µM; note: nearly all actives have a fitted effect of over 55% in size
Summary of the method: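 AP-1-bla ME-180 cells in Opti-MEM with 0.5% dialyzed FBS, compound exposure 5 h at 37 C in 15-point titration. Viability read in the same wells as ATP content by CellTiter-Glo luminescence, normalised to tetra-n-octylammonium bromide and DMSO controls.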

[8] = qHTS assay to identify small molecule agonists of the AP-1 signaling pathway (AID 1159526); conditions: ME-180 (cervical carcinoma) AP-1-bla reporter, beta-lactamase FRET ratio, 5 h; series mostly up to 76.8 µM; note: % is set by controls: 0 for no effect and ±100 for the full control effect
[9] = qHTS assay to identify small molecule agonists of the vitamin D receptor (VDR) signaling pathway - cell viability counter screen (AID 743224; active = well fitted curve in the direction sought with a large enough effect in the repeat runs; an effect the other way counts as inactive or inconclusive; note: % is set by controls: 0 for no effect and ±100 for the full control effect; nearly all actives have a fitted effect of over 50% in size); conditions: VDR-bla HEK293T viability, CellTiter-Glo luminescence, 16 h; series mostly up to 62.6 µM
Summary of the method: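 VDR-bla cells, 4 h after plating, exposed to compounds for 16 h at 37C; viability then read in the same wells as CellTiter-Glo luminescence after 30 min at room temperature, following the bla FRET read.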

Cc1onc(-c2ccccc2)c1-c1ccc(S(N)(=O)=O)cc1
inactive: outcome [1] | outcome [2] | outcome [3] | outcome [4] | outcome [5] | Potency [6] | outcome [7] | Potency [8]

NC(=S)Nc1cccc2ccccc12
inactive: activity change, negative = cytotoxicity [9] 6.68% [at 5.95 µM] | activation [2] -0.909% [at 6.95 µM] | activity, negative = cytotoxic [3] -2.24% [at 6.95 µM] | activation [4] -3.75% [at 6.95 µM] | activity change, negative = cytotoxicity [5] 2.64% [at 6.95 µM] | activity change, negative = inhibition [6] 10.3% [at 8.39 µM] | viability change, negative = cytotoxic [7] -1.31% [at 6.97 µM] | activation [8] -4.57% [at 6.97 µM]

Cn1ccc2cc3c(cc21)CCN3C(=O)Nc1cccnc1
inactive: outcome [9] | outcome [1] | outcome [2] | outcome [3] | outcome [4] | outcome [5] | activity change, negative = inhibition [6] 207% [at 19 µM] | viability change, negative = cytotoxic [7] 0.227% [at 15.8 µM] | activation [8] -5.75% [at 15.8 µM]

CCCC(C)C(=O)O (centres undefined)
inactive: outcome [9] | outcome [1] | outcome [2] | outcome [3] | outcome [4] | outcome [5] | Potency [6] | outcome [7] | Potency [8]
